Hits are enriched below; roughly 31% of the tested compounds scored in any of these assays.
CYP2C19 inh = human CYP2C19 inhibition | AID 778 | P33261 | CYP2C19 Supersomes, luciferin-H EGE luminescence, 30 min | 96,000 compounds, 21% hits | inhibition, % at 5 µM;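 active = CYP2C19 inhibition above a set limit at 5 µM in the primary screen, cut at about 50% in these data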;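 note: plate controls were negative control wells for no effect and 2.5 mM tranylcypromine positive control for full effect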
Target sequence (P33261 whole entry, looked up): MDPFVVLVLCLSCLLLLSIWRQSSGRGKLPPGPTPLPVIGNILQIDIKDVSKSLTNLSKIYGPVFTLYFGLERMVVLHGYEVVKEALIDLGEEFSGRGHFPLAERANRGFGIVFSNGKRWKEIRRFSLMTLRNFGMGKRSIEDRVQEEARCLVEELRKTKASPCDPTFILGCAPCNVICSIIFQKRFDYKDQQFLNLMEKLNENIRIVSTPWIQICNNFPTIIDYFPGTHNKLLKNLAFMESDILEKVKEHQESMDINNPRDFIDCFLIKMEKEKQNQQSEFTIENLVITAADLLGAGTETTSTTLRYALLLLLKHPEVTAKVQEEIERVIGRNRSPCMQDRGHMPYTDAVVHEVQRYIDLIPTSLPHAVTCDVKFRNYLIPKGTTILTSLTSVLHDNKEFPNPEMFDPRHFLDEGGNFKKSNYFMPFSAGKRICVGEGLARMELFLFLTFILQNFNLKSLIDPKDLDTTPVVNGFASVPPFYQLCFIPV
CYP2C19 activ = cytochrome P450 2C19 (human) activation; activation factor at 5 µM; AID 1025; recombinant CYP2C19, luciferin-H EGE luminescence; hits give high values; 0 = fully inhibited enzyme, 1 = untreated enzyme; 96,000 tested, under 10 active;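 active = activation factor of at least 2 at 5 µM in the primary screen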;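 note: 0 = wells with 2.5 mM tranylcypromine and 1 = vehicle-only wells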
CYP2C9 inh = blocks human cytochrome P450 2C9 | P11712 | CYP2C9 Supersomes, luciferin-H conversion, luminescence | inhibition, % at 5 µM | 96,000 compounds, 20% hits | AID 777;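 active = blocking of liver enzyme CYP2C9 beyond about 50% at 5 µM, limit read from the data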
CYP2C9 activ = increases human cytochrome P450 2C9 activity; AID 1024; recombinant CYP2C9, luciferin-H conversion, luminescence; hits give high values; factor 1 = untreated enzyme, 0 = blocked; P11712; activation factor at 5 µM; 96,000 compounds, 1.4% hits;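 active = activation factor of 2 or more for CYP2C9 at a 5 µM dose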;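 note: 0 = sulfaphenazole-blocked wells and 1 = vehicle-only wells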
* = called active by the depositor.

SMILES | CYP2C19 inh | CYP2C19 activ | CYP2C9 inh | CYP2C9 activ
CC(C)(C)n1nnnc1C(c1ccc(F)cc1)N(Cc1ccc(F)cc1)Cc1ccco1 (stereo not given) | 36.9 | 0.6 | 65.0* | 0.3
COc1ccc(OC)c(NC(=O)CN(c2ccc(OC)c(Cl)c2)S(C)(=O)=O)c1 | 39.3 | 0.6 | 63.2* | 0.4
COC(=O)C1=C(C)N(c2cc(Cl)cc(Cl)c2)C(=O)C1 | 62.4* | 0.4 | 1.9 | 1
CCOc1ccccc1OCCCC(=O)N1CCN(S(=O)(=O)c2cccc(F)c2)CC1 | 74.9* | 0.3 | 36.2 | 0.6
O=S(=O)(c1ccc2nc(Cc3cccc(C(F)(F)F)c3)[nH]c2c1)N1CCOCC1 | 67.0* | 0.3 | 86.4* | 0.1
C=CCNc1ncnc2c1ncn2C1OC(CO)C(O)C1O (stereo not given) | 3.8 | 1 | 13.1 | 0.9
COC(=O)c1ccccc1NC(=O)Cn1cnc2ccc(S(=O)(=O)N3CCC(C)CC3)cc2c1=O | -0.6 | 1 | 18.6 | 0.8
Cc1cc(C)n(-c2ccc(C(=O)NCc3ccc4c(c3)OCO4)cc2)n1 | 41.5 | 0.6 | 48.9 | 0.5
O=C(Cc1cccs1)NCc1ccncc1 | 3.5 | 1 | 13.3 | 0.9
COc1ccc(-c2noc(-c3ccco3)n2)cc1OC | 4.3 | 1 | 6.8 | 0.9
Cc1ccc(S(=O)(=O)c2nc(C)oc2NCc2ccccc2)cc1 | 41.0 | 0.6 | -6.6 | 1.1
CCN(C1CCCCC1)S(=O)(=O)c1ccc(S(=O)(=O)NCCc2ccncc2)cc1 | 95.8* | 0 | 99.5* | 0
COC(=O)CSc1nnc(-c2ccc(OC)cc2OC)o1 | 9.6 | 0.9 | -9.5 | 1.1
Clc1ccc(CSc2nnc(-c3ccncc3)o2)c(Cl)c1 | 80.7* | 0.2 | 70.4* | 0.3
COc1ccc(C(=O)CC2OC(=O)c3c2ccc(OC)c3OC)cc1 (stereo not given) | 80.0* | 0.2 | 34.1 | 0.7
CS(=O)(=O)N(CC(=O)N1CCN(c2ccccc2)CC1)c1ccc(Cl)c(C(F)(F)F)c1 | 95.5* | 0 | -82.6 | 1.8
Cc1ccc(-c2noc(-c3ccccc3C(=O)N3CCCC3)n2)cc1 | 27.2 | 0.7 | 33.2 | 0.7
O=S(=O)(c1ccccc1Cl)N1CCCC1c1nc(-c2ccc(Cl)cc2)no1 (stereo not given) | 27.9 | 0.7 | -9.3 | 1.1
O=C(/C=C/c1c(Cl)cccc1Cl)NCCc1ccccc1 | 19.6 | 0.8 | -166.6 | 2.7*
O=C(c1ccco1)N1CCN(C(c2ccccc2Cl)c2nnnn2CC2CCCO2)CC1 (stereo not given) | -11.0 | 1.1 | -8.9 | 1.1
CC1=C(C(=O)OCC(C)C)C(c2cccc(F)c2)N2C(=O)C(C)SC2=N1 (stereo not given) | 74.8* | 0.3 | 74.6* | 0.3
Cc1oc(C(=O)O)cc1COc1ccc2c3c(c(=O)oc2c1C)CCCC3 | -4.4 | 1 | -13.7 | 1.1
O=C(CSc1nccn1-c1ccc(F)cc1)Nc1ccc2c(c1)OCO2 | 52.5* | 0.5 | 32.4 | 0.7
Clc1ccc(OCc2nnc(-c3ccccc3Br)o2)c(Cl)c1 | -7.0 | 1.1 | -28.3 | 1.3
CCC(=S)/C=C1\Sc2ccc3ccccc3c2N1CCCS(=O)(=O)O | -3.7 | 1 | -1.3 | 1
SMILES | CYP2C19 inh | CYP2C19 activ | CYP2C9 inh | CYP2C9 activ
COc1ccc(NC(=O)c2csc(Cc3ccccc3)n2)cc1 | 50.1* | 0.5 | 63.8* | 0.4
c1ccc(N2CCN(c3cnc4ccccc4n3)CC2)cc1 | 51.2* | 0.5 | 4.6 | 1
C=CCc1ccc(OCCCCCN2CCOCC2)c(OC)c1 | 64.2* | 0.4 | 17.3 | 0.8
COc1ccccc1-c1nnn(CC#N)n1 | -8.4 | 1.1 | -11.3 | 1.1
COc1ccc(C(=O)N2CCCC(c3nc(-c4cc(OC)c(OC)c(OC)c4)no3)C2)cc1 (stereo not given) | 30.9 | 0.7 | 65.7* | 0.3
O=C(Nc1ccc2nc(-c3cccs3)[nH]c2c1)c1cccs1 | 57.1* | 0.4 | 80.9* | 0.2
Cc1ccc(O)c(C2=NOC(O)(C(F)(F)F)C2)c1 (stereo not given) | 68.0* | 0.3 | 17.2 | 0.8
Cc1ccccc1NC(=O)Nc1cccs1 | 11.5 | 0.9 | 7.2 | 0.9
CCCCN(C)CCCNC(=O)c1ccc(N2CCCC2=O)cc1 | -4.7 | 1 | -4.6 | 1
O=C(c1cccs1)N(Cc1nc2sc3c(c2c(=O)[nH]1)CCCC3)C1CCCC1 | 37.0 | 0.6 | 69.9* | 0.3
O=C(CSc1nnc(-c2c[nH]c3ccccc23)o1)N1c2ccccc2CCc2ccccc21 | 78.8* | 0.2 | 92.4* | 0.1
